Inconclusive results are not listed. The source made the active and inactive calls. Calls follow the shape of the dose curve; as a rule, active = well fitted inhibition curve with a large enough effect; inconclusive = small, poorly fitted or top-dose-only effect; inactive = flat fitted curve, though single readings scatter.
Experiments:
Experiment in all cases: qHTS profiling for inhibitors of Plasmodium falciparum proliferation (AID 504749); also: nearly all actives have a fitted effect of over 60% in size
Conditions in all cases: P. falciparum in erythrocytes, SYBR Green DNA, 72 h; series mostly up to 28.7 µM
[1] = system: AA1029
Method in brief: (§1)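 Infected RBCs, 0.3% parasitemia/2.5% Hct final; cpd 72 h, 37 C, 5% CO2; lysis buffer with saponin/triton/SYBR Green I, o/n RT dark; FI 485/535; norm. to artemisinin (0.29 uM) and DMSO.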

[2] = system: AS120
Method in brief: as §1

[3] = system: ATS189
Method in brief: as §1

[4] = system: C2A
Method in brief: as §1

[5] = system: CP185
Method in brief: as §1

[6] = system: CP191
Method in brief: as §1

[7] = system: CP192
Method in brief: as §1

[8] = system: CP194
Method in brief: as §1

[9] = system: CP201
Method in brief: as §1

[10] = system: CP203
Method in brief: as §1

[11] = system: CP211
Method in brief: as §1

[12] = system: CP215
Method in brief: as §1

[13] = system: CP217
Method in brief: as §1

[14] = system: CP237
Method in brief: as §1

[15] = system: CP238
Method in brief: as §1

[16] = system: CP247
Method in brief: as §1

[17] = system: CP250
Method in brief: as §1

[18] = system: CP252
Method in brief: as §1

[19] = system: CP256
Method in brief: as §1

[20] = system: ATS95
Method in brief: as §1

Measured: Potency
Potency is read from the fitted curve at half-maximal effect.

COc1ccc(/C=C/C(=O)O)cc1
not listed: [20]
inactive: all other assays above

NC(=S)N=Nc1ccc(NN=C(N)N)cc1
active: [1] 12.6 µM | [2] 12.6 µM | [3] 10 µM | [20] 10 µM | [4] 5.62 µM | [5] 11.2 µM | [6] 4.47 µM | [7] 8.49 µM | [8] 7.57 µM | [10] 12 µM | [11] 7.57 µM | [12] 7.57 µM | [13] 12.6 µM | [14] 10 µM | [15] 11.2 µM | [16] 11.2 µM | [18] 8.91 µM | [19] 1.58 µM

O=C(OCc1ccccc1)c1cccnc1
not listed: [6] | [8] | [12] | [19]
inactive: all other assays above

CC(C)OC(=O)Nc1ccc2nc(-c3cscn3)[nH]c2c1
not listed: [4] | [16]
inactive: all other assays above

O=C(O)CC/C=C\CC[C@@H]1[C@@H](N2CCCCC2)[C@@H](O)C[C@@H]1OCc1ccc(-c2ccccc2)cc1
not listed: [6] | [14]
inactive: all other assays above

OCCOCCOCCO
active: [12] 16.9 µM
not listed: [7] | [8] | [9] | [10] | [11]
inactive: all other assays above

CCOC(=O)C1=C(COCCN)NC(C)=C(C(=O)OC)C1c1ccccc1Cl (configuration not stated)
not listed: [3] | [8] | [14]
inactive: all other assays above

COc1ccc(/C=N/NC(=O)c2ccncc2)c(C(=O)O)c1OC
not listed: [9]
inactive: all other assays above

CC(=O)c1ccc2c(c1)N(CCCN1CCN(CCO)CC1)c1ccccc1S2
active: [1] 8.91 µM | [5] 10 µM | [6] 11.2 µM | [13] 10 µM | [14] 11.2 µM | [16] 11.2 µM | [18] 10 µM | [19] 8.91 µM

O=c1n(CC2CO2)c(=O)n(CC2CO2)c(=O)n1CC1CO1 (configuration not stated)
inactive: [2] | [3] | [9] | [11] | [12] | [13] | [15] | [19]

NC(=O)CC[C@@H]1NC(=O)[C@H](Cc2ccccc2)NC(=O)[C@H](Cc2ccc(O)cc2)NC(=O)[C@@H](N)CSSC[C@@H](C(=O)N2CCC[C@H]2C(=O)N[C@@H](CCCN=C(N)N)C(=O)NCC(N)=O)NC(=O)[C@H](CC(N)=O)NC1=O
not listed: [2] | [3] | [6]
inactive: all other assays above

CC(CN(C)C)CN1c2ccccc2Sc2ccc(C(F)(F)F)cc21 (configuration not stated)
active: [2] 11.2 µM | [6] 8.91 µM
inactive: [7]

O=C(O[C@H]1CN2CCC1CC2)N1CCc2ccccc2[C@@H]1c1ccccc1
inactive: [2] | [3] | [20] | [5] | [7] | [9] | [10] | [13] | [15] | [17] | [18]

O=P(O)(O)OP(=O)(O)O
not listed: [1] | [2] | [3] | [13] | [15] | [18]
inactive: all other assays above

CCCCCCCCCCCCCCCCOCCOCCOCCOCCOCCOCCOCCOCCOCCOCCOCCOCCOCCOCCOCCOCCOCCOCCOCCOCCO
active: [2] 14.1 µM | [20] 11.2 µM | [14] 7.08 µM

C/C(=C\C(=O)OCCCCCCCCC(=O)O)C[C@@H]1OC[C@H](C[C@@H]2O[C@H]2[C@@H](C)[C@H](C)O)[C@@H](O)[C@H]1O
active: [8] 0.135 µM | [19] 0.316 µM

COc1ccc2c(=O)c(C)c(-c3ccccc3)oc2c1CN(C)C
not listed: [1] | [12] | [14] | [20]
inactive: all other assays above

— PubChem BioAssay (NCATS)
